{"source": "the supplement of paper PMC8728848", "binders": {"B1": {"name": "AAL (Aleuria aurantia) (protein)", "chain": "MPTEFLYTSKIAAISWAATGGRQQRVYFQDLNGKIREAQRGGDNPWTGGSSQNVIGEAKLFSPLAAVTWKSAQGIQIRVYCVNKDNILSEFVYDGSKWITGQLGSVGVKVGSNSKLAALQWGGSESAPPNIRVYYQKSNGSGSSIHEYVWSGKWTAGASFGSTVPGTGIGATAIGPGRLRIYYQATDNKIREHCWDSNSWYVGGFSASASAGVSIAAISWGSTPQIRVYWQKGREELYEAAYGGSWNTPGQIKDASRPTPSLPDTFIAANSSGNIDISVFFQASGVSLQQWQWISGKGWSIGAVVPTGTPAGW"}}, "experiment_in_all_cases": "glycan array binding signal (z-score within array); higher = stronger binding", "conditions_in_all_cases": "glycan notation: IUPAC condensed, linker removed; mutation: N224Q", "key": {"[1]": {"target": "Gal(b1-4)GlcNAc(b1-3)Gal(b1-4)GlcNAc(b1-3)Gal(b1-4)GlcNAc(b1-3)Gal(b1-4)GlcNAc(b1-2)[Gal(b1-4)GlcNAc(b1-3)Gal(b1-4)GlcNAc(b1-3)Gal(b1-4)GlcNAc(b1-3)Gal(b1-4)GlcNAc(b1-6)]Man(a1-6)[Gal(b1-4)GlcNAc(b1-3)Gal(b1-4)GlcNAc(b1-3)Gal(b1-4)GlcNAc(b1-3)Gal(b1-4)GlcNAc(b1-2)Man(a1-3)]Man(b1-4)GlcNAc(b1-4)[Fuc(a1-6)]GlcNAc", "method_in_brief": "(§1)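 Glycan array binding is given as a within-array Z-score, which can be read as non-binding when negative. The arrays, 3228 of them, came from the Consortium for Functional Glycomics database and were retained only where the protein sequence was available. Z-scores were averaged across arrays of the same protein sequence at different concentrations or buffers and across linkers.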"}, "Gal3S(b1-4)Glc": {"target": "Gal3S(b1-4)Glc", "method_in_brief": "as §1"}, "[2]": {"target": "GlcNAc(a1-4)Gal(b1-4)GlcNAc(b1-3)Gal(b1-4)Glc", "method_in_brief": "as §1"}, "[3]": {"target": "GlcNAc(b1-3)Gal(b1-4)GlcNAc(b1-3)Gal(b1-4)GlcNAc(b1-2)Man(a1-3)[GlcNAc(b1-3)Gal(b1-4)GlcNAc(b1-3)Gal(b1-4)GlcNAc(b1-2)Man(a1-6)]Man(b1-4)GlcNAc(b1-4)[Fuc(a1-6)]GlcNAc", "method_in_brief": "as §1"}, "[4]": {"target": "GlcNAc(b1-3)Gal(b1-4)GlcNAc(b1-3)Gal(b1-4)GlcNAc(b1-3)Gal(b1-4)GlcNAc(b1-2)[GlcNAc(b1-3)Gal(b1-4)GlcNAc(b1-3)Gal(b1-4)GlcNAc(b1-3)Gal(b1-4)GlcNAc(b1-6)]Man(a1-6)[GlcNAc(b1-3)Gal(b1-4)GlcNAc(b1-3)Gal(b1-4)GlcNAc(b1-3)Gal(b1-4)GlcNAc(b1-2)Man(a1-3)]Man(b1-4)GlcNAc(b1-4)[Fuc(a1-6)]GlcNAc", "method_in_brief": "as §1"}, "[5]": {"target": "GlcNAc(b1-3)Gal(b1-4)GlcNAc(b1-3)Gal(b1-4)GlcNAc(b1-3)Gal(b1-4)GlcNAc(b1-3)Gal(b1-4)GlcNAc(b1-2)Man(a1-3)[GlcNAc(b1-3)Gal(b1-4)GlcNAc(b1-3)Gal(b1-4)GlcNAc(b1-3)Gal(b1-4)GlcNAc(b1-3)Gal(b1-4)GlcNAc(b1-2)Man(a1-6)]Man(b1-4)GlcNAc(b1-4)[Fuc(a1-6)]GlcNAc", "method_in_brief": "as §1"}, "[6]": {"target": "GlcNAc(b1-3)[GlcNAc(b1-6)]Gal(b1-4)GlcNAc", "method_in_brief": "as §1"}, "GlcNAc(b1-6)GalNAc": {"target": "GlcNAc(b1-6)GalNAc", "method_in_brief": "as §1"}, "[7]": {"target": "Man(a1-2)Man(a1-3)[Man(a1-2)Man(a1-6)]Man(a1-6)[Man(a1-2)Man(a1-2)Man(a1-3)]Man(b1-4)GlcNAc(b1-4)GlcNAc", "method_in_brief": "as §1"}, "[8]": {"target": "Neu5Ac(a2-3)Gal(b1-3)GlcNAc(b1-2)Man", "method_in_brief": "as §1"}, "[9]": {"target": "Neu5Ac(a2-3)Gal(b1-4)GlcNAc(b1-2)[Neu5Ac(a2-3)Gal(b1-4)GlcNAc(b1-4)]Man(a1-3)[GlcNAc(b1-4)][Neu5Ac(a2-3)Gal(b1-4)GlcNAc(b1-2)[Neu5Ac(a2-3)Gal(b1-4)GlcNAc(b1-6)]Man(a1-6)]Man(b1-4)GlcNAc(b1-4)GlcNAc", "method_in_brief": "as §1"}, "[10]": {"target": "Neu5Ac(a2-3)Gal(b1-4)GlcNAc(b1-3)Gal(b1-4)[Fuc(a1-3)]GlcNAc", "method_in_brief": "as §1"}, "[11]": {"target": "Neu5Ac(a2-3)Gal(b1-4)[Fuc(a1-3)]GlcNAc", "method_in_brief": "as §1"}, "[12]": {"target": "Neu5Ac(a2-3)Gal(b1-4)[Fuc(a1-3)]GlcNAc(b1-2)Man", "method_in_brief": "as §1"}, "Neu5Ac(a2-6)Gal": {"target": "Neu5Ac(a2-6)Gal", "method_in_brief": "as §1"}, "[13]": {"target": "Neu5Ac(a2-6)Gal(b1-4)GlcNAc(b1-2)[Neu5Ac(a2-6)Gal(b1-4)GlcNAc(b1-6)]Man(a1-6)[Neu5Ac(a2-6)Gal(b1-4)GlcNAc(b1-2)Man(a1-3)][GlcNAc(b1-4)]Man(b1-4)GlcNAc(b1-4)GlcNAc", "method_in_brief": "as §1"}, "[14]": {"target": "Neu5Ac(a2-6)Gal(b1-4)GlcNAc(b1-3)Gal(b1-3)GlcNAc", "method_in_brief": "as §1"}, "[15]": {"target": "Neu5Ac(a2-6)GalNAc(b1-4)GlcNAc", "method_in_brief": "as §1"}, "[16]": {"target": "Neu5Ac(a2-6)GlcNAc(b1-4)GlcNAc", "method_in_brief": "as §1"}, "[17]": {"target": "Neu5Gc(a2-3)Gal(b1-4)[Fuc(a1-3)]GlcNAc", "method_in_brief": "as §1"}}, "note": "About 410 targets per protein were measured; listed, in parts, are those with the strongest signals and a random draw of the rest.", "data": [{"binder": "B1", "values": [{"measurement": "glycan array binding signal (z-score)", "setting": "[1]", "result": -0.229}, {"measurement": "glycan array binding signal (z-score)", "setting": "Gal3S(b1-4)Glc", "result": -0.321}, {"measurement": "glycan array binding signal (z-score)", "setting": "[2]", "result": -0.318}, {"measurement": "glycan array binding signal (z-score)", "setting": "[3]", "result": 2.92}, {"measurement": "glycan array binding signal (z-score)", "setting": "[4]", "result": -0.085}, {"measurement": "glycan array binding signal (z-score)", "setting": "[5]", "result": 1.97}, {"measurement": "glycan array binding signal (z-score)", "setting": "[6]", "result": -0.322}, {"measurement": "glycan array binding signal (z-score)", "setting": "GlcNAc(b1-6)GalNAc", "result": -0.325}, {"measurement": "glycan array binding signal (z-score)", "setting": "[7]", "result": -0.312}, {"measurement": "glycan array binding signal (z-score)", "setting": "[8]", "result": -0.311}, {"measurement": "glycan array binding signal (z-score)", "setting": "[9]", "result": -0.327}, {"measurement": "glycan array binding signal (z-score)", "setting": "[10]", "result": -0.32}, {"measurement": "glycan array binding signal (z-score)", "setting": "[11]", "result": 0.758}, {"measurement": "glycan array binding signal (z-score)", "setting": "[12]", "result": 0.186}, {"measurement": "glycan array binding signal (z-score)", "setting": "Neu5Ac(a2-6)Gal", "result": -0.314}, {"measurement": "glycan array binding signal (z-score)", "setting": "[13]", "result": -0.303}, {"measurement": "glycan array binding signal (z-score)", "setting": "[14]", "result": -0.324}, {"measurement": "glycan array binding signal (z-score)", "setting": "[15]", "result": -0.323}, {"measurement": "glycan array binding signal (z-score)", "setting": "[16]", "result": -0.327}, {"measurement": "glycan array binding signal (z-score)", "setting": "[17]", "result": 0.052}]}]}
